Assay outcomes (PubChem)
D2 PAM-1 – positive allosteric modulators of human D2 dopamine receptor; AID 485347; HEK293 T-REx D2, calcium flux, EC20 dopamine potentiation; potentiation, % at 10 µM; P14416; hit rate 0.34% among 340,000;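 active = potentiation over 3 SD above the plate norm, cut at about 30% in these data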
Target sequence (P14416 whole entry, looked up): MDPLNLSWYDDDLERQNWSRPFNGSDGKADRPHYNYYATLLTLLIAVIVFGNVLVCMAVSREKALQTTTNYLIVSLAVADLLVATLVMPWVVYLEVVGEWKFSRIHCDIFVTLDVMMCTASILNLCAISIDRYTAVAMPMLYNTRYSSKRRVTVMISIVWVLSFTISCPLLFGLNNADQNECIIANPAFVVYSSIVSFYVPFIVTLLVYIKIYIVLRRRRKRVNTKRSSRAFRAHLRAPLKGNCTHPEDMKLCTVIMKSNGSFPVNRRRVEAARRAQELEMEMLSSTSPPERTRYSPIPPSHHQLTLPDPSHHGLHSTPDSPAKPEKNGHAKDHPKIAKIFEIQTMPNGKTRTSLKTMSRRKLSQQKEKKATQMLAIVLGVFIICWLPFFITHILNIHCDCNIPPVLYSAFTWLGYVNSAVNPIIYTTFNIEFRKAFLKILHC
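Calcium flux readout, no-wash dye, 1 read/s. Inducible HEK293 Trex D2 line, overnight 30 C. Compound alone 180 s (agonist flags), then EC20 dopamine, another 180 s to score potentiation.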
D2 PAM-2 – positive allosteric modulators of human D2 dopamine receptor; AID 624464; DiscoveRx D2 beta-arrestin cells, luminescence, 90 min; 100% = 57 uM dopamine signal; potentiation, % (test concentration not listed); P14416; hit rate 0.23% among 360,000; in the data active = potentiation above about 50%; inconclusive = mostly about 30% to 49%
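D2 cells co-treated with compound plus 50 nM dopamine (EC20) for 90 min at 37 deg C to detect potentiation. Beta-arrestin recruitment was read as enzyme-fragment luminescence after 1 h at ambient temperature. Full response was set by 57 uM dopamine.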
D2 ag-1 – agonists of human D2 dopamine receptor; P14416; HEK293 T-REx D2 cells, calcium flux agonist mode; activation, % at 2 µM; hit rate 0.53% among 340,000;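 active = activation over 3 SD above normal in the single-dose calcium agonist read, cut at about 30% in these data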
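Agonism is scored from calcium flux in a force-coupled, inducible HEK293 cell line expressing D2, read kinetically for 180 s after compound addition against dopamine controls.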
D2 ag-2 – human D2 receptor agonism in beta-arrestin assay; hit rate 0.084% among 360,000; DiscoveRx PathHunter D2 beta-arrestin, luminescence, 90 min; 100% = 57 uM dopamine signal; activation, % (concentration not given with the values); P14416; in the data active = activation above about 40%; inconclusive = between about 15% and that limit
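DiscoveRx PathHunter D2 beta-arrestin cells (2,100/well) attached overnight, then compound-stimulated 90 min at 37 C in HBSS/10 mM HEPES/0.1% Tween-20 buffer; beta-galactosidase complementation read by luminescence after 1 h at ambient temperature. Dopamine 57 uM final (EC100) as control.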
D2 antag – antagonizes the human D2 dopamine receptor. HEK293 TREx D2 cells, calcium flux, dopamine EC80. inhibition, % at 10 µM. hit rate 2% among 340,000; in the data active = inhibition above about 30%; inactive = below that, where a call was filed
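Inhibition of EC80 dopamine-driven calcium flux, recorded kinetically, defines activity here; cells are a tetracycline-induced HEK293 T-REx line expressing force-coupled D2.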
Of the large screens only hits and unclear results are named; the others gave an inactive call. Only some compounds are listed: those with a hit (about 2.4% of all), similar ones and a draw of the others.

Cc1cc(=O)n(CCO)c(O)c1C#N	D2 PAM-2 52
O=C(CN1C(=O)S/C(=C\c2ccc(F)cc2)C1=O)NC1C=CS(=O)(=O)C1 (stereo not given)	none
COCCNc1ccc(-c2nc(-c3cccc(C)c3)no2)cc1[N+](=O)[O-]	none (no result: D2 PAM-2, D2 ag-2, D2 antag)
CN1CCN(NC(=O)c2cccc(C(F)(F)F)c2)CC1	none
Cc1cc(F)c(F)c(C(=O)N2CCC(C)CC2)c1Cl	D2 antag 31.8
CCN1c2ccccc2-c2nc(SCC(=O)Nc3cc(C)c(Cl)cc3OC)ncc2S1(=O)=O	none (no result: D2 PAM-2, D2 ag-2, D2 antag)
Cc1ccc(-c2nc(CS(=O)(=O)CC(=O)NCc3cccc(F)c3)c(C)o2)cc1	none (no result: D2 ag-1)
OC1(c2ccc(F)cc2)CCN(Cc2cccnc2)CC1	D2 antag 33.8
CC(C)c1ccc(Nc2cc(C(=O)NC3CCCCC3)c3ccccc3n2)cc1	none (no result: D2 PAM-2, D2 ag-2, D2 antag)
CC(=O)Nc1ccc(NC(=O)c2cc[n+]([O-])cc2)cc1	none
CCOC(=O)c1c(NC(=O)COC(=O)c2ccc(O)cc2)sc(C(=O)N(C)C)c1C	D2 PAM-1 36
NC(=O)C1CCN(C(=O)COc2ccc3c4c(c(=O)oc3c2)CCCC4)CC1	D2 antag 31
Fc1cccc(Cc2noc(CN3CCC(c4ccncc4)CC3)n2)c1	D2 antag 52.6
Cc1ccccc1NC(=O)c1c(C)oc2ccc(O)c(CN3CCCCCC3)c12	none (no result: D2 PAM-2, D2 ag-2, D2 antag)
CC(=O)c1cc2c(cc1N/C(=N/S(=O)(=O)c1ccc(Cl)cc1)c1ccc(F)cc1)OCO2	none (no result: D2 PAM-2, D2 ag-2, D2 antag)
COc1ccc2c(c1)C(=O)N(c1ccccc1)C(=O)C2	D2 PAM-1 31
COc1ccccc1N1CCN(CCCC(=O)c2ccc(F)cc2)CC1	D2 antag 70
O=C(COC(=O)c1ccccc1SCC(=O)N1CCCC1)Nc1ccccc1C(F)(F)F	D2 antag 31
COc1ccccc1C(=O)COC(=O)Cc1n[nH]c(=O)c2ccccc12	none (no result: D2 ag-1, D2 antag)
COc1ccc(/C=C/C(=O)C2CC2)cc1COc1c(C)cccc1C	none (no result: D2 PAM-1)
CC(C)c1ccc(NC(=S)N2CCN(Cc3ccccc3)CC2)cc1	none
COc1ccc(-n2nc(C(=O)NCC(=O)Nc3ccc(F)cc3)c3ccccc3c2=O)cc1	none
CN(Cc1c(F)cccc1Cl)C(=O)c1ccc(NC(=O)CC2SC(N3CCCCC3)=NC2=O)cc1 (stereo not given)	none (no result: D2 PAM-1, D2 ag-1, D2 antag)
CC1=Nc2cccc3cccc(c23)N1	D2 PAM-2 55.6
Cc1cccc(/C=N/NC(=O)c2cc3c(s2)-c2ccccc2CC3)c1	D2 antag 32
Cc1ccc(S(=O)(=O)N(CC(=O)N2CCCCC2)c2cccc(C)c2)cc1	D2 antag 32
Cc1nnc(Sc2nc3ccccc3o2)c2ccccc12	D2 PAM-1 32
Cc1cccc(N2CCN(C(=O)c3cnn(-c4ccccc4)c3C3CCN(C(=O)OC(C)(C)C)CC3)CC2)c1C	none (no result: D2 PAM-2, D2 ag-2, D2 antag)
CC(=O)NCCC(=O)Nc1cc(S(=O)(=O)N2CCCCC2)ccc1N1CCN(C)CC1	none
Cc1c(OCC(=O)N[C@@H](Cc2ccccc2)C(=O)O)ccc2c3c(c(=O)oc12)CCC3	none
Cc1cc(C)c2ccc(C)[n+]([O-])c2c1O	D2 antag 37
Cc1ccc(NC(=S)N2CCN(Cc3ccccc3)CC2)cc1	none (no result: D2 PAM-1)
CCn1c(Cc2ccccc2)nnc1SCC(=O)Nc1ccc(N2CCOCC2)c(Cl)c1	D2 antag 39
COc1cccc(C2C(C(=O)Nc3ccc(Cl)cc3)=C(C)Nc3c(C(=O)Nc4ccccc4)cnn32)c1OC (stereo not given)	none (no result: D2 PAM-2, D2 ag-2, D2 antag)
NC(=O)N/N=C/c1ccccc1OC(=O)c1ccccc1Br	none
Cc1cc(C(=O)COC(=O)c2cc(O)c3ccccc3c2O)c(C)n1CC1CCCO1 (stereo not given)	D2 PAM-2 82.7, D2 ag-2 inconclusive
CCn1c(Cc2ccccc2)nnc1SCC(=O)Nc1ccccc1O	D2 antag 40
CC(C)(C)c1ccccc1OCCCCCNCCO	D2 antag 50
O=C1CCC(C(=O)OC(C(=O)Nc2cc(Cl)cc(Cl)c2)c2ccccc2)=NN1 (stereo not given)	D2 antag 33.5
COC(=O)c1cc(C(=O)NCCCN2CCOCC2)cc([N+](=O)[O-])c1	none
N#Cc1cc(NCC2CCCO2)c([N+](=O)[O-])cc1C#N (stereo not given)	D2 PAM-2 50.1
COc1cc(NS(=O)(=O)c2ccc(C)cc2)c2ncccc2c1	D2 PAM-1 54
CC12CC(NC(=O)N1c1cccc(C(=O)NCc3ccccn3)c1)c1ccccc1O2 (stereo not given)	none
C=CCn1c(SCC(C)=O)nc2scc(-c3ccc(C)o3)c2c1=O	none
CCCCn1c(SCC(=O)c2ccc(OCC)cc2)nc2cc(S(N)(=O)=O)ccc21	D2 antag 44.7
CCC1(C)NC(=O)N(CC(=O)N2CCC(Cc3ccccc3)CC2)C1=O (stereo not given)	none
COc1ccc(N2CCN(CCCNC(=O)Nc3ccccc3)CC2)cc1	none
O=C(CN1C(=O)NC(Cc2ccccc2)C1=O)Nc1ccc(F)cc1 (stereo not given)	none
N#CCCN(C(=O)COC(=O)c1cccc(S(=O)(=O)N2CCCC2)c1)c1ccc(F)cc1	none
C=CCOc1ccccc1CN1CCC(Oc2ccc(C(=O)N3CCCCC3)cc2)CC1	D2 antag 47
CCC(C)c1ccccc1OCCOCCN1CCCC1 (stereo not given)	D2 antag 54.0
Cc1cc(OCC(=O)NC2CCN(Cc3ccccc3)CC2)c2c(C)cc(=O)oc2c1	D2 antag 54
NC(=O)CCN1CCN(CCOC2Cc3cc(Cl)ccc3Sc3ccccc32)CC1 (stereo not given)	D2 antag 94
O=S(=O)(NCC1CCCO1)c1ccc(S(=O)(=O)N(Cc2ccccn2)C2CC2)cc1 (stereo not given)	D2 antag 74
CC(Sc1nnc(-c2cc3ccccc3o2)n1-c1ccccc1)C(=O)O (stereo not given)	D2 antag 45.0
O=C1CC(c2cccc(Cl)c2Cl)c2cc3c(cc2N1)OCCO3 (stereo not given)	none (no result: D2 PAM-2, D2 ag-2, D2 antag)
O=C(NC1CCCCC1)c1cc(-c2cccs2)on1	none
COc1ccc(OC)c(CN2CCN(Cc3cccc4ccccc34)CC2)c1	D2 antag 71
COc1ccc(CNC(=O)C2CCC(CNS(=O)(=O)c3cccc4nsnc34)CC2)cc1 (stereo not given)	none
C=CC[C@@H]1C=C[C@H](O/N=C/[C@@H](NS(=O)(=O)c2ccc(C)cc2)[C@H](C)/C=C/CC(=O)OC)[C@@H](CO)O1	D2 antag 31.0 (no result: D2 PAM-2, D2 ag-2)
C=CCNC(=O)c1cc(Cl)ccc1[N+](=O)[O-]	none
CC1CCN(CCOCCSc2ccc(Cl)cc2)CC1	D2 antag 45
N#CCc1ccc(NC(=O)/C=C/c2ccc([N+](=O)[O-])o2)cc1	D2 antag 31.9
